tim10-1 inh – tim10-1 yeast growth inhibition | S. cerevisiae tim10-1 ts strain growth, BacTiter-Glo, 24 h | 330,000 compounds, 2.2% hits | AID 463190 | inhibition, % at 20 µM;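 active = inhibition of at least 40%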;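 note: mutant grown at 25 °C; 0% = DMSO wells with yeast and 100% = wells holding no yeast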
SKKanGAS inh – inhibitors of SKKanGAS S. pyogenes growth in kanamycin (SK-promoter or general growth effect). AID 1662. inhibition, % at 7.5 µM. BacTiter-Glo, 6 h. 300,000 compounds, 1.3% hits;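 active = mean replicate score, as percent of positive control median, at least 50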;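 note: strain carries kanamycin resistance gene driven by streptokinase promoter and grows in 40 µg/ml kanamycin; loss of luminescence reflects streptokinase promoter inhibition or plain growth inhibition; 0% = median of DMSO wells and 100% = positive control at its reference dose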
PfHsp90 yeast 2 – inhibits growth of yeast expressing Plasmodium falciparum Hsp90; S. cerevisiae expressing PfHsp90, BacTiter-Glo ATP, 48 h; yeast lacking PDR1 and PDR3 efflux regulators; inhibition, % at 9.4 µM; 310,000 compounds, 0.32% hits;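 active = every replicate shows inhibition above about 80%, whatever the replicate mean, limit read from the data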;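 note: 0% = DMSO neutral controls and 100% = 20 µM radicicol positive controls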
tim23-1 inh – inhibits growth of tim23-1 mutant yeast; S. cerevisiae tim23-1 growth, BacTiter-Glo luminescence, 24 h; inhibition, % at 20 µM; 330,000 compounds, 1.3% hits; AID 463212;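 active = growth inhibition of the mutant yeast at or above 50%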;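 note: temperature-sensitive mutant grown at 25 °C; plate controls were DMSO-treated mutant yeast for no effect and medium wells lacking yeast for full effect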
TIM10 inh – inhibits growth of TIM10 yeast strain. AID 463195. 330,000 compounds, 1.4% hits. S. cerevisiae TIM10 strain growth, BacTiter-Glo luminescence, 24 h. inhibition, % at 10 µM;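 active = inhibition of 40% or more at the single tested concentration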;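 note: wild-type TIM10 isogenic control strain grown at permissive 25 °C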
The depositor's hits bear a star; . = no result shown. This is a sample that favours compounds with a hit; in the whole collection about 4.4% have one here.

SMILES	tim10-1 inh	SKKanGAS inh	PfHsp90 yeast 2	tim23-1 inh	TIM10 inh
Brc1ccc(-c2nnc3sc(CN4CCc5ccccc5C4)cn23)cc1	.	.	15	.	.
Cc1ccc(C)c(NC(=O)COC(=O)CNC(=O)C2CCCCC2)c1	9	.	5	9	10
Cc1ccc(C(O)(C(=O)NNc2ccc3ccccc3n2)c2ccc(C)cc2)cc1	-2	71*	-7	6	12
CC(=O)Nc1ccc2c(c1)Cc1cc(N3C(=O)C=CC3=O)ccc1-2	.	.	116*	.	.
NC(=S)N/N=C/c1coc2ccc(F)cc2c1=O	9	-19	.	48	29
COc1ccccc1N=Nc1nc(-c2ccccc2)c(-c2ccccc2)[nH]1	.	67*	5	.	.
CCc1nc2ccccc2n1CCc1ccccc1	18	0	-12	8	4
O=C(CSc1nccc(=O)[nH]1)NC1CCCCCCC1	-3	.	-7	-3	-3
O=C(O)CCCCN1C(=O)/C(=C\c2ccc(OCc3ccccc3)c(OCc3ccccc3)c2)SC1=S	16	50*	-14	9	12
O=C(CCCSc1ccccc1)Nc1nc(-c2ccccn2)cs1	25	105*	-15	11	18
CC(=O)C1CCC2C3CCC4=CC(=O)CCC4(C)C3(F)C(O)CC12C (centres undefined)	.	.	-14	.	.
CC1CCC(NC(=O)Cn2cnc3sccc3c2=O)CC1 (centres undefined)	-22	.	0	9	5
COc1ccc(/C(N)=N/OC(=O)CN(C)S(=O)(=O)c2ccccc2)cc1	-9	.	-28	-7	-17
O=C(/C=C/c1cccs1)NC(=S)Nc1ccccc1	29	5	.	-11	30
Nc1c(S(=O)(=O)c2cccc(Cl)c2)c2nc3ccccc3nc2n1/N=C/c1ccc(O)c(O)c1	20	95*	.	33	10
[2H]C([2H])(CCOS(N)(=O)=O)c1ccccc1	10	-7	6	-2	2
CCC(=O)NC(c1ccc(OC)c(OC)c1)c1cc(Cl)c2cccnc2c1O (centres undefined)	.	56*	-35	.	.
CC1=CC2C(C(O)CC3(C)C2CC(C)C32OCOC23COCO3)C2(C)C/C(=C\O)C(=O)C=C12 (centres undefined)	.	.	110*	.	.
COC(=O)CSc1nnc([C@H](Cc2ccccc2)NC(=O)OC(C)(C)C)o1	16	2	-5	19	-5
CC1(C)c2ccccc2-n2c1cc1oc(=O)cc(O)c1c2=O	-18	96*	31	35	33
CCCn1c(SCC(=O)c2cc(C)n(-c3cc(C)on3)c2C)n[nH]c1=O	2	.	-1	21	0
CC12CCC(C(=O)Nc3c(Cl)cccc3Cl)(C(Br)C1=O)C2(C)C (centres undefined)	2	3	-13	17	-8
O=C1C2C3C=CC(C3)C2C(=O)N1CN(Cc1ccccc1)CN1C(=O)C2C3C=CC(C3)C2C1=O (centres undefined)	22	5	113*	28	5
NC(=O)N/N=C/c1sc(N2CCCCC2)nc1-c1cccs1	9	4	-15	31	36
COc1c(N2CCN(C(=S)Nc3ccc(F)cc3)C(C)C2)c(F)cc2c(=O)c(C(=O)O)cn(C3CC3)c12 (centres undefined)	12	115*	-8	5	11
SMILES	tim10-1 inh	SKKanGAS inh	PfHsp90 yeast 2	tim23-1 inh	TIM10 inh
COc1ccc(S(=O)(=O)N2CCN(C(=O)CCNC(=O)c3ccccc3Cl)CC2)cc1	17	.	45	12	6
CC(/C=C/c1ccc(N(C)C)cc1)=N\N=C1\NC(=O)CC(C(=O)Nc2ccccc2)S1 (centres undefined)	23	75*	-13	24	15
CC(C)=CCc1c(-c2ccc(O)cc2O)oc2c3c(cc(O)c2c1=O)OC(C)(C)C=C3	26	108*	.	39	16
N=C1SCC(=O)N1c1ncc(Cc2ccc(F)cc2)s1	16	74*	-57	36	36
O=Cc1cc(Br)c(OC(=O)N2CCOCC2)c(Br)c1	25	0	-23	13	2
COC(=O)C1CN(C(=O)COc2cccc(C)c2C)c2ccccc2O1 (centres undefined)	16	22	-14	26	17
CCOC(=O)c1c(C)[nH]c(C(=O)N/N=C/c2cc([N+](=O)[O-])ccc2O)c1C	21	80*	7	22	26
COC(=O)c1sc(-c2ccc(Cl)cc2)cc1NC(=O)c1ccccc1C(=O)O	14	2	-7	27	23
COc1cccc2c1C(=O)c1c(O)c3c(c(O)c1C2=O)C[C@@](O)(C(=O)CO)C[C@@H]3O[C@H]1C[C@H](N)[C@@H](O)[C@H](C)O1	-13	108*	-30	36	-20
COC(=O)N/N=C/c1cccs1	-5	-5	-1	4	0
COc1ccc(-c2csc(Nc3ccc(C)cn3)n2)cc1OC	6	-4	-8	24	11
Cc1[nH]c2ccccc2c1C(=O)COC(=O)c1ccc2c(=O)n3c(nc2c1)CCC3	8	93*	-40	14	19
O=[N+]([O-])c1ccc(/C=N/Nc2nc(N3CCCCCC3)nc(N3CCCCCC3)n2)o1	36	75*	.	-1	19
CCOc1ccc(-c2nnc(NC(=O)c3ccc(OCC(C)C)c(OC)c3)o2)cc1	16	115*	-120	20	18
Cc1nn(Cc2ccc([N+](=O)[O-])cc2)c(=O)n1-c1ccccc1Cl	16	5	6	6	-9
C#CC(=O)CC1(CN(Cc2ccccc2)C(=O)OC(C)(C)C)CCCCC1	.	.	5	.	.
Cc1nc(N)nc(N)c1CCCc1ccc(Cl)c(Cl)c1	13	109*	-7	19	23
CCOC(=O)c1c(CSCc2ccccc2)oc2ccc(O)c(CN(C)C)c12	20	12	13	18	23
CC1(C)CC(=O)C2=C(C1)N(c1ccccc1)C(=O)C2(O)C(F)(F)F (centres undefined)	-35	0	4	-13	-28
COc1cc(OC)c(N(C)C(=O)c2cc3c(s2)-c2ccccc2S(=O)(=O)C3)cc1Cl	-10	2	-42	-16	5
O=C(COc1ccccc1)Nc1cccc(-c2nc3cc4ccccc4cc3[nH]2)c1	9	67*	.	39	-6
Cc1cc(-c2nnc3n2N=C(c2ccc(-c4ccccc4)cc2)CS3)n[nH]1	32	47	-27	46	24
CN(Cc1ccccc1)S(=O)(=O)c1ccc(C(=O)Nc2nnc(C3CC3)o2)cc1	24	79*	12	14	10
CC1(C)Cc2c(cnn2-c2ccccc2)C(NC(=O)CCCN2CCCC2=O)C1 (centres undefined)	-17	61*	-24	3	-1
Cc1ccc(S(=O)(=O)N2CCc3cc4c(cc3C2C)OCCCO4)cc1 (centres undefined)	22	1	7	33	-8
CCc1cc(C(=O)Nc2ccc(S(=O)(=O)NC3=NCCCCC3)cc2)sc1C	2	-2	1	4	-20
COc1ccc(C=C(NC(=O)c2ccccc2)C(=O)O)cc1OC	.	.	-21	.	.
